The list is not random: actives were taken first. Their share in the collection is about 17%.
HT1080-NT tox = kills 2HG-producing HT-1080-NT fibrosarcoma cells | HT-1080-NT fibrosarcoma viability, CellTiter-Glo ATP luminescence, 48 h | Potency, µM (titrated, usually from 46.1 µM), for inactives: at the highest dose activity, negative = less viability, hits mostly cytotoxic | 360,000 tested, 1.6% active | AID 686970;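 further: NT is the 2HG producing partner of a matched IDH1 knockdown line; 0% = DMSO-treated cells and -100% = media-only wells without cells; nearly all actives have a fitted effect of over 55% in size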
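Toxicity toward the 2HG-producing NT line was scored as %Activity, normalised to DMSO and no-cell wells, from CellTiter-Glo luminescence after 48 hours' treatment.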
HepG2 viability = counter-screen for TGF-b inhibitors: cytotoxicity in HepG2 cells | HepG2 CAGA-GFP viability, ATP luminescence, 18 h | 410,000 tested, 0.76% active | AID 588856 | Potency, µM (top dose mostly 46.1 µM), without a hit: at the highest dose activity change, negative = cytotoxicity, most hits filed as cytotoxic
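CellTiter-Glo luminescence gave cytotoxicity after 18 hours at 37 degrees C. The cells were HepG2 CAGA-GFP in 1% FBS DMEM, stimulated with 500 pg/mL TGF-beta after compound addition. %Activity was normalised to no-cell wells (complete cell-killing) and DMSO (no toxicity), and curves were fitted and classified.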
TDP1 cell CPT = growth inhibition of DT40 Tdp1-/-;hTDP1 cells with camptothecin (screen for TDP1 inhibitors) | chicken DT40 Tdp1-/-;hTDP1 cells + 20 nM CPT, ATP luminescence, 48 h | Potency, µM (titrated, usually from 46.2 µM), inactives show at the highest dose activity change, negative = growth inhibition, actives largely listed as inhibitors | AID 686979 | 420,000 tested, 12% active; further: on the % scale 0 is the no-effect control and ±100 the full control effect; nearly all actives have a fitted effect of over 55% in size
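Chicken DT40 Tdp1-/- cells complemented with human TDP1, 400 cells/well, exposed to compounds plus 20 nM camptothecin for at least 48 h at 37 C; viability read as ATP content by CellTiter-Glo luminescence.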
TGFb SMAD3 inh = inhibitors of TGF-b signaling | HepG2 CAGA-GFP TGF-b/SMAD3 reporter, GFP fluorescence, 18 h; TGF-beta stimulated, 500 pg/mL final | Potency, µM (series often up to 46.1 µM), for inactives: at the top dose activity, negative = inhibition, hits mostly inhibitors | 410,000 tested, 1.2% active | AID 588855; further: on the % scale 0 is the no-effect control and ±100 the full control effect; nearly all actives have a fitted effect of over 65% in size
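HEPG2 CAGA-GFP, 1000 cells/well; 2 h settle, 37 C; cpd via pin tool; TGF-b 500 pg/mL final; 18 h, 37 C; GFP imaging ex488/em500-530; %Activity normalised to -TGF-b and +DMSO controls; CRC fit, curve class.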
HT1080 IDH1KD tx = toxicity to HT-1080 IDH1 knockdown cells (counter line). Potency, µM (titrated, usually from 46.1 µM), for inactives: top-dose activity, negative = toxicity, usual class: cytotoxic. 360,000 tested, 2% active. HT-1080 IDH1 knockdown viability, ATP luminescence, 48 h. AID 686971;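 further: 0% = DMSO wells and -100% = cell-free medium wells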
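Assay cells: HT-1080 with IDH1 knockdown, 750 per well, RPMI/5% FBS. Exposure: 48 h at 37 °C following 2 h pre-incubation. Read: CellTiter-Glo luminescence; fitted concentration-response, curve class assigned.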
TDP1 cell noCPT = qHTS for Inhibitors of human tyrosyl-DNA phosphodiesterase 1 (TDP1): qHTS in cells in absence of CPT. AID 686978, 2013. 420,000 tested, 15% active. Potency, µM (series often up to 46.2 µM), without a hit: at the top dose activity change, negative = growth inhibition, actives largely listed as inhibitors. DT40 Tdp1-/- hTDP1 cells, no CPT, ATP luminescence, 48 h; further: on the % scale 0 is the no-effect control and ±100 the full control effect; nearly all actives have a fitted effect of over 55% in size
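Camptothecin absent (DMSO only). Human TDP1-complemented DT40 knockout cells, 400 cells/well, 37 °C for minimum 48 hr; ATP measured via CellTiter-Glo, 30 min dark incubation, luminescence.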
* hit, by the source's call; ? = inconclusive; · = no result given. The call rests on the fitted dose curve; in most records, active means well fitted curve in the direction sought with a large enough effect; inconclusive means small, poorly fitted or top-dose-only effect, or another doubt; inactive means no such curve, though single readings can be large; an effect the other way counts as inactive or inconclusive. Potency means the concentration at half of the fitted maximal effect.

SMILES	HT1080-NT tox	HepG2 viability	TDP1 cell CPT	TGFb SMAD3 inh	HT1080 IDH1KD tx	TDP1 cell noCPT
O=C(C=Cc1ccccc1Cl)c1ccccc1	23µM*	-17%	?	-3%	?	16µM*
CCc1nc2c(OCCC3CCCCC3)cccn2c1N(C)C(=O)c1ccc(OC)cc1	?	-81%	?	?	?	21µM*
CCc1nc2ccc(C(=O)N3CCN(C(C)=O)CC3)cn2c1N(CC)C(=O)NCCc1ccccc1	0%	2%	-8%	-6%	18%	-12%
Cc1ccc(NC(=O)CCCN2C(=O)C(c3ccccc3)Oc3cccnc32)c(C)c1 (stereo not drawn)	19%	-2%	?	1%	8%	-26%
COc1ccc(-c2nnc(SCC(=O)NC(C)c3ccccc3)o2)cc1OC (stereo not drawn)	1%	4%	-5%	16%	1%	-19%
O=C(O)COc1ccccc1C(Nc1cccnc1)c1cc(Cl)c2cccnc2c1O (stereo not drawn)	-5%	-12%	6%	-9%	-20%	10%
NC(=O)CC(NC(=O)c1ccc(Br)cc1)c1ccc(NC2CCCCCCC2)c([N+](=O)[O-])c1 (stereo not drawn)	?	-4%	16µM*	-5%	?	16µM*
Cc1ccc(NC(=O)c2c(C)oc3ccc(O)c(CN4CCOCC4)c23)c(C)c1	·	-1%	-15%	30%	·	-17%
CCN1CCc2c(sc(NC(=O)CSc3ccccc3)c2-c2nc3ccccc3s2)C1	·	-51%	?	206%	·	?
COc1ncc2nc(-c3cn(C)c4ccccc34)c(=O)n(-c3ccccc3)c2n1	·	·	-1%	·	·	-28%
O=CN1CCCN(C(=O)c2cc(NC(=O)c3ccccc3)cc3ncn(C4CCCC4)c23)CC1	·	·	20%	·	·	-13%
CCc1ccccc1NC(=O)CN1CCN(C(=O)CCC(=O)N2CCC(c3ccccc3)=N2)CC1	-2%	-15%	15µM*	-23%	-1%	26µM*
O=C(/C=C/c1ccc(S(=O)(=O)N2CCOCC2)cc1)NCc1ccc(Cl)cc1	-16%	-25%	?	1%	-22%	18µM*
COc1ccc2ccccc2c1CN1CCc2nnc(CNC(=O)c3cccc(F)c3)n2CC1	·	·	12%	·	·	-24%
CCc1ccccc1N(C)C(=O)c1nn(-c2ccc(OC)cc2)c(=O)c2c1c1ccccc1n2C	·	-20%	?	-1%	·	?
CC1CN(S(=O)(=O)c2cccc(C(=O)Nc3ccccc3N3CCOCC3)c2)CC(C)O1 (stereo not drawn)	-1%	0%	?	-29%	-4%	?
Cc1ccc(-c2cc(NC(=O)CSc3n[nH]c(N)n3)n(-c3ccccc3)n2)cc1	-30%	-26%	-12%	22%	-25%	?
COc1cccc(C(=O)NCc2cn3cccc(C)c3n2)c1	·	-9%	-4%	-12%	·	-15%
CC(C)(C)c1ccc(C(=O)Nc2ccc(C(=O)N3CCOCC3)cc2)cc1	-4%	18%	23µM*	8%	-7%	21µM*
CCCCN(C)C(=O)c1ccc2c(=O)n3nc(Nc4cc(C)ccc4C)sc3nc2c1	·	-29%	13µM*	?	·	12µM*
Cc1ccc2nc(NC(=O)CN(C)S(=O)(=O)c3cccc4nsnc34)sc2c1	?	-6%	3.3µM*	-3%	8.2µM*	2.9µM*
Brc1cccc(CNCCSc2nnnn2-c2ccccc2)c1	·	-21%	-27%	-17%	·	-17%
CC(NC(=O)C1CCN(S(=O)(=O)c2ccc3c(c2)oc(=O)n3C)CC1)c1ccccc1 (stereo not drawn)	·	-5%	-24%	-16%	·	-29%
O=C(Nc1ccc2nc(SCC(=O)N3CCOCC3)sc2c1)c1cccc(Br)c1	·	-39%	13µM*	0%	·	8.2µM*
COc1ccc(-c2cc3cccc(OC)c3oc2=O)cc1	-20%	-12%	-10%	0%	-11%	-1%
SMILES	HT1080-NT tox	HepG2 viability	TDP1 cell CPT	TGFb SMAD3 inh	HT1080 IDH1KD tx	TDP1 cell noCPT
COc1ccc(-c2nc3ccc(Cl)cn3c2Cc2ccccc2C(F)(F)F)cc1OC	?	-86%	18µM*	?	-28%	16µM*
COc1cc(CNCCc2c[nH]c3ccccc23)ccc1OCc1ccc(F)cc1	-23%	-115%	15µM*	?	?	18µM*
Nc1[nH]c(=O)nc2c1ncn2C1OC(CO)C(O)C1O (stereo not drawn)	·	-1%	?	4%	·	?
O=C(c1ccc(S(=O)(=O)Cc2cc(F)ccc2F)c([N+](=O)[O-])c1)N1CCCC1	?	0%	3.3µM*	?	21µM*	2.9µM*
CCCCC1=CC2=C(c3ccco3)C(=O)C(C)(OC(=O)c3ccc(OC)cc3)C(=O)C2=CN1CC(C)C (stereo not drawn)	23%	-4%	3.3µM*	-23%	8%	5.2µM*
COc1ccccc1NC(=O)CCCN1C(=O)C(c2ccccc2)Oc2cccnc21 (stereo not drawn)	4%	-6%	16µM*	3%	2%	?
C#CCn1c(=NC(=O)c2ccc(Br)s2)sc2cccc(OC)c21	?	-45%	?	-17%	-22%	21µM*
COc1ccc(CCCNC(=O)C2(C)Cc3c(-c4ccc5c(c4)OCO5)ccnc3O2)cc1 (stereo not drawn)	?	-32%	5.2µM*	?	?	5.8µM*
O=C(Nc1ccnn1C1CCN(C2CCC2)CC1)c1ccccc1	11%	-14%	4%	1%	12%	-2%
O=C(NCc1nnnn1-c1ccc(F)cc1)c1ccc([N+](=O)[O-])o1	?	-180%	?	14µM*	12µM*	?
Cc1oc2c(c1C(=O)Nc1ccc(Cl)cc1F)C1=NCCN1C=N2	·	-1%	-26%	14%	·	16µM*
CC(C)(C)C1CCc2nc(NC(=O)COc3ccc(F)cc3)sc2C1 (stereo not drawn)	·	0%	?	-15%	·	21µM*
COc1cccc(-c2nc(-c3ccc(NC(=O)c4ccncc4)cc3)no2)c1	10%	2%	9.2µM*	0%	5%	10µM*
CCc1ccccc1NC(=O)CCC(=O)N1CCN(C(C)=O)CC1	4%	-11%	-3%	1%	6%	6%
CCCCCCCCn1ccc(=N)cc1	?	-32%	2.1µM*	-24%	-22%	1.8µM*
CC(C)Cc1nc2ccccc2[nH]1	2%	-1%	20%	13%	4%	-17%
O=Cc1ccccc1OCCCOc1cccc2cccnc12	?	-28%	4.6µM*	-22%	?	2.1µM*
Cn1ccnc1SCC(=O)NC1CCCCC1	10%	0%	1%	0%	15%	9%

Compound activity from PubChem.
